# Values joined by “and” are separate entries in the source; they are usually repeats but may differ in a detail not shown here. Equal entries are not always repeated. The whole screen tested about 5,500 compounds, of which about 2,000 (36%) were called active. Another 18% or so got no clear call; they are omitted. Cut-off read from the data, not from the text of the source: active = normalized growth mostly below about 0.91 (no sharp cut-off); inconclusive = no clear call, values can overlap the other calls; inactive = mostly above about 0.92. The list shows a part of the results.
# Test: chemical genetic growth profiling, strain panel (AID 1159580);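 note: tested at 20 µM; growth read once vehicle control cultures reached saturation at 30 °C; 1 = growth at the plate median or of vehicle wells; lower values mean less growth of the strain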
# Conditions: S. cerevisiae deletion strains, growth OD
smiles,measurement,setting,value
CCCCOc1ccc(OCCCN2CCOCC2)cc1,normalized growth,"locus YAL013W, strain DEP1, stronger effect = lower value",0.994 (inactive)
same,normalized growth,"locus YAL021C, strain ccr4, stronger effect = lower value",0.829 (active)
same,normalized growth,"locus YAL026C, strain drs2, stronger effect = lower value",0.0964 (active)
same,normalized growth,"locus YAL030W, strain snc1, stronger effect = lower value",0.988 (inactive)
same,normalized growth,"locus YBL061C, strain skt5, stronger effect = lower value",0.955 (inactive)
same,normalized growth,"locus YBR009C, strain hhf1, stronger effect = lower value",0.96 (inactive)
same,normalized growth,"locus YBR021W, strain FUR4, stronger effect = lower value",1.16 [resistant] (active)
same,normalized growth,"locus YBR023C, strain chs3, stronger effect = lower value",0.946 (inactive)
same,normalized growth,"locus YBR171W, strain sec66, stronger effect = lower value",0.942 (inactive)
same,normalized growth,"locus YBR229C, strain ROT2, stronger effect = lower value",1 (inactive)
same,normalized growth,"locus YBR231C, strain swc5, stronger effect = lower value",0.935 (inactive)
same,normalized growth,"locus YBR279W, strain paf1, stronger effect = lower value",0.918 (active)
same,normalized growth,"locus YCL011C, strain gbp2, stronger effect = lower value",0.966 (inactive)
same,normalized growth,"locus YCL016C, strain dcc1, stronger effect = lower value",0.928 (inactive)
same,normalized growth,"locus YCL029C, strain bik1, stronger effect = lower value",0.938 (inactive)
same,normalized growth,"locus YCL069W, strain vba3, stronger effect = lower value",0.995 (inactive)
same,normalized growth,"locus YCR088W, strain abp1, stronger effect = lower value",0.997 (inactive)
same,normalized growth,"locus YDL005C, strain med2, stronger effect = lower value",1 (inactive)
same,normalized growth,"locus YDL035C, strain GPR1, stronger effect = lower value",0.855 (active)
same,normalized growth,"locus YDL040C, strain nat1, stronger effect = lower value",0.987 (inactive)
same,normalized growth,"locus YDL074C, strain BRE1, stronger effect = lower value",0.841 (inactive)
same,normalized growth,"locus YDL101C, strain DUN1, stronger effect = lower value",0.963 (inactive)
same,normalized growth,"locus YDL134C, strain PPH21, stronger effect = lower value",0.823 (active)
same,normalized growth,"locus YDL185W, strain tfp1, stronger effect = lower value",0.979 (inactive)
same,normalized growth,"locus YDL192W, strain arf1, stronger effect = lower value",0.893 (active)
same,normalized growth,"locus YDR001C, strain nth1, stronger effect = lower value",0.983 (inactive)
same,normalized growth,"locus YDR069C, strain doa4, stronger effect = lower value",0.883 (active)
same,normalized growth,"locus YDR101C, strain arx1, stronger effect = lower value",0.916 (active)
same,normalized growth,"locus YDR137W, strain rgp1, stronger effect = lower value",0.913 (inactive)
same,normalized growth,"locus YDR150W, strain NUM1, stronger effect = lower value",0.984 (inactive)
same,normalized growth,"locus YDR159W, strain sac3, stronger effect = lower value",0.943 (inactive)
same,normalized growth,"locus YDR162C, strain NBP2, stronger effect = lower value",0.952 (inactive)
same,normalized growth,"locus YDR195W, strain ref2",1.21 [resistant] (active)
same,normalized growth,"locus YDR297W, strain sur2, stronger effect = lower value",0.968 (inactive)
same,normalized growth,"locus YDR318W, strain mcm21, stronger effect = lower value",0.884 (active)
same,normalized growth,"locus YDR334W, strain swr1, stronger effect = lower value",0.947 (inactive)
same,normalized growth,"locus YDR335W, strain msn5, stronger effect = lower value",0.904 (active)
same,normalized growth,"locus YDR388W, stronger effect = lower value",0.9 (active)
same,normalized growth,"locus YDR392W, strain spt3, stronger effect = lower value",0.868 (inactive)
same,normalized growth,"locus YDR502C, strain sam2, stronger effect = lower value",0.872 (active)
same,normalized growth,"locus YEL003W, strain gim4, stronger effect = lower value",0.918 (inactive)
same,normalized growth,"locus YEL037C, strain rad23, stronger effect = lower value",0.98 (inactive)
same,normalized growth,"locus YEL061C, strain CIN8 (second series), stronger effect = lower value",0.973 (inactive)
same,normalized growth,"locus YEL061C, strain CIN8, stronger effect = lower value",0.931 (inactive)
same,normalized growth,"locus YER015W, strain faa2, stronger effect = lower value",0.925 (active)
same,normalized growth,"locus YER016W, strain bim1, stronger effect = lower value",0.983 (inactive)
same,normalized growth,"locus YER110C, stronger effect = lower value",0.922 (inactive)
same,normalized growth,"locus YER111C, strain swi4, stronger effect = lower value",0.962 (inactive)
same,normalized growth,"locus YER155C, strain BEM2 (second series), stronger effect = lower value",0.407 (active)
same,normalized growth,"locus YER155C, strain BEM2, stronger effect = lower value",1.04 (inactive)
same,normalized growth,"locus YER167W, strain BCK2, stronger effect = lower value",0.838 (active)
same,normalized growth,"locus YFR010W, strain ubp6, stronger effect = lower value",0.884 (active)
same,normalized growth,"locus YGL078C, strain dbp3, stronger effect = lower value",0.966 (inactive)
same,normalized growth,"locus YGL086W, strain mad1, stronger effect = lower value",0.906 (active)
same,normalized growth,"locus YGL167C, strain pmr1, stronger effect = lower value",0.966 (inactive)
same,normalized growth,"locus YGL173C, strain kem1, stronger effect = lower value",0.929 (inactive)
same,normalized growth,"locus YGL227W, strain vid30, stronger effect = lower value",0.966 (inactive)
same,normalized growth,"locus YGL240W, strain doc1, stronger effect = lower value",0.965 (inactive)
same,normalized growth,"locus YGL248W, strain PDE1, stronger effect = lower value",0.863 (active)
same,normalized growth,"locus YGL253W, strain hxk2, stronger effect = lower value",0.94 (inactive)
same,normalized growth,"locus YGR078C, strain PAC10, stronger effect = lower value",0.828 (active)
same,normalized growth,"locus YGR135W, strain pre9, stronger effect = lower value",0.784 (active)
same,normalized growth,"locus YGR229C, strain SMI1, stronger effect = lower value",0.598 (active)
same,normalized growth,"locus YGR252W, strain gcn5, stronger effect = lower value",0.588 (active)
same,normalized growth,"locus YHR013C, strain ard1, stronger effect = lower value",0.799 (active)
same,normalized growth,"locus YHR027C, strain rpn1, stronger effect = lower value",0.953 (inactive)
same,normalized growth,"locus YHR030C, strain SLT2, stronger effect = lower value",0.911 (active) and 0.965 (inactive)
same,normalized growth,"locus YHR079C, strain IRE1 (second series), stronger effect = lower value",0.93 (inactive)
same,normalized growth,"locus YHR079C, strain IRE1, stronger effect = lower value",0.979 (inactive)
same,normalized growth,"locus YHR094C, strain hxt1, stronger effect = lower value",0.997 (inactive)
same,normalized growth,"locus YHR129C, strain ARP1, stronger effect = lower value",0.99 (inactive)
same,normalized growth,"locus YHR142W, strain chs7, stronger effect = lower value",0.817 (active)
same,normalized growth,"locus YHR200W, strain rpn10, stronger effect = lower value",0.961 (inactive)
same,normalized growth,"locus YIL066C, strain RNR3, stronger effect = lower value",0.719 (active)
same,normalized growth,"locus YIL073C, strain SPO22, stronger effect = lower value",0.804 (inactive)
same,normalized growth,"locus YIL125W, strain kgd1, stronger effect = lower value",1 (inactive)
same,normalized growth,"locus YIR030C, strain dcg1, stronger effect = lower value",0.976 (inactive)
same,normalized growth,"locus YJL092W, strain hpr5, stronger effect = lower value",0.992 (inactive)
same,normalized growth,"locus YJL095W, strain BCK1 (second series), stronger effect = lower value",0.962 (inactive)
same,normalized growth,"locus YJL095W, strain BCK1, stronger effect = lower value",0.653 (active) and 0.972 (inactive)
same,normalized growth,"locus YJL115W, strain asf1, stronger effect = lower value",0.954 (inactive)
same,normalized growth,"locus YJL129C, strain trk1, stronger effect = lower value",0.805 (active)
same,normalized growth,"locus YJL134W, strain LCB3, stronger effect = lower value",0.999 (inactive)
same,normalized growth,"locus YJL154C, strain vps35, stronger effect = lower value",0.995 (inactive)
same,normalized growth,"locus YJL164C, strain tpk1, stronger effect = lower value",0.918 (inactive)
same,normalized growth,"locus YJL166W, strain qcr8, stronger effect = lower value",0.89 (active)
same,normalized growth,"locus YJL168C, strain set2, stronger effect = lower value",0.976 (inactive)
same,normalized growth,"locus YJL187C, strain SWE1 (second series), stronger effect = lower value",0.855 (active)
same,normalized growth,"locus YJL187C, strain SWE1, stronger effect = lower value",0.957 (inactive)
same,normalized growth,"locus YJR043C, strain POL32, stronger effect = lower value",0.934 (inactive)
same,normalized growth,"locus YJR066W, strain TOR1, stronger effect = lower value",0.884 (inactive)
